The structures appear in SMILES notation. Out of some 1,100 compounds screened, about 390 (35%) were called active. Roughly 30% stayed inconclusive and do not appear here. The list shows a part of the results. Values without a mark were called inactive. Calls come from the whole dose curve; as a rule, active = well fitted inhibition curve with a large enough effect; inconclusive = small, poorly fitted or top-dose-only effect; inactive = flat fitted curve, though single readings scatter.
% is set by controls: 0 for no effect and ±100 for the full control effect; potency is the fitted concentration of half-maximal effect.

The target of the experiment is Luciferin 4-monooxygenase (Photinus pyralis) (UniProt P08659). In words: qHTS of Nrf2 Activators: Hit Validation in Secondary FLuc Assay. Note: nearly all actives have a fitted effect of over 65% in size. The conditions noted are these: firefly luciferase inhibition counter-screen, luminescence; series mostly up to 57.5 µM; activity, negative = inhibition: at the top concentration. In short, it runs like this:
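Counter-screen on purified firefly luciferase with ATP and D-luciferin at Km concentrations; compounds flagged if they inhibit the enzyme, indicating possible reporter stabilization rather than ARE activation.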
A general note: qHTS replaces the single test concentration by a dilution series.
For `Cc1nn(-c2cccc(C(F)(F)F)c2)c(=O)c2ccccc12`, the “activity, negative = inhibition” value is -29.2%.

On to `COc1cc(OC)c(OC)cc1/C=C1/Cc2ccccc2C1=O`, for which the “activity, negative = inhibition” value is 3.06%.

As for `COc1ccc(-c2nnc3c4ccccc4c(C)nn23)cc1`, the Potency was 7.57 µM (active).

In the case of `COc1cccc(NC(=O)c2nc(SC)ncc2Cl)c1`, the “activity, negative = inhibition” value is -0.657%.

On to `CN1C2CCC1/C(=C\c1ccccc1)C(=O)/C2=C\c1ccccc1`, for which the “activity, negative = inhibition” value was -3.98%.

In the case of `O=C(COC(=O)/C=C/c1ccco1)Nc1ccc(F)cc1Cl`, the “activity, negative = inhibition” value was -5.05%.

Regarding `Cc1cc(C)n(S(=O)(=O)/C=C/c2ccccc2)n1`, the “activity, negative = inhibition” value is 2.85%.

`c1ccc(-c2nc3c4ccccc4ccn3c2Cc2ccsc2)cc1`: the Potency is 1.51 µM (active).

Consider `Cc1csc2c(=O)sc(NC(=O)c3ccc(F)cc3Cl)nc12`, for which the “activity, negative = inhibition” value is 0.172%.

As for `COc1ccc(-c2csc3nc(-c4cccnc4)nc(Cl)c23)cc1OC`, the Potency was 12 µM (active).

Consider `CNc1ccc(Br)cc(C(=O)/C=C/c2ccc(Cl)cc2Cl)c1=O`, for which the Potency was 4.78 µM (active).

With `Cc1nc2sc(C(=O)c3ccccc3)c(N)c2c2c1CCCC2`, the Potency was 1.9 µM (active).

As for `Oc1ccccc1-c1csc(-c2ccccc2)n1`, the Potency is 1.69 µM (active).

With `FC(F)(F)c1cc(-c2cccs2)nc(-n2cc(Br)cn2)n1`, the “activity, negative = inhibition” value was -19.9%.

Take `CC(=O)Nc1nc2cccc([N+](=O)[O-])c2s1`: the “activity, negative = inhibition” value was -5.67%.

Take `Cc1cc(C)n2nc(-c3ccc(F)cc3)cc2n1`: the Potency is 1.51 µM (active).

On to `Cc1ccc(N=C/C(C(=O)C(F)(F)F)=C(\O)c2ccco2)cc1Cl`, for which the Potency is 3.01 µM (active).

On to `CCc1c(C)sc(NC(=O)c2ccco2)c1C#N`, for which the Potency is 12 µM (active).

Regarding `C=CCSc1nccc(-c2cc(Cl)sc2Cl)n1`, the “activity, negative = inhibition” value is -29.5%.

As to `CC(C)(C)/C(O)=C/c1nc2cc(Cl)ccc2oc1=O`, the Potency result is “inactive”.

Take `O=C(Nc1cc(Cl)ccc1-n1cncn1)c1ccco1`: the “activity, negative = inhibition” value is -2.78%.

`O=C(/C=C/c1ccco1)Nc1cccc2cccnc12`: the Potency is 4.78 µM (active).

Turning to `N#CC1CC(c2ccccc2)=NN1c1ccccc1[N+](=O)[O-]` (stereo unspecified), the Potency is 3.79 µM (active).

As to `COc1c(C(=O)Nc2nnc(C3CC3)s2)csc1Cl`, the Potency is 7.57 µM (active).

As for `COc1ccc(N=Nc2ccc(O)c3ncccc23)cc1`, the Potency is 9.53 µM (active).

Consider `O=C(/C=C/c1ccccc1Cl)Nc1nc(-c2cccs2)ns1`, for which the Potency is 1.69 µM (active).

`CCCc1cc(C(N)=O)c(NC(=O)c2ccco2)s1`: the Potency is 3.01 µM (active).

Regarding `COc1ccc(S(=O)(=O)NCCc2csc3nc(-c4ccc(Cl)cc4)nn23)cc1C`, the “activity, negative = inhibition” value is -6.04%.

For the molecule `Nc1c(C(=O)c2cccs2)oc2ccccc12`, the Potency is 9.53 µM (active).

In the case of `COC(=O)c1ccc2nc(-c3cccc(Cl)c3)c(Cc3ccccc3OC)n2c1`, the Potency is 15.1 µM (active).

Regarding `COCCn1c(=NC(=O)c2cc(Cl)sc2Cl)sc2cc(S(N)(=O)=O)ccc21`, the Potency was 15.1 µM (active).

As for `COc1ccc([C@H]2Cc3cccc(O)c3C(=O)O2)cc1O`, the “activity, negative = inhibition” value was 0.428%.

In the case of `c1coc(-c2ccnc3nc(-n4cccc4)nn23)c1`, the “activity, negative = inhibition” value is -29.9%.

For the molecule `c1ccc(Cn2ncc3c(NCc4ccco4)ncnc32)cc1`, the “activity, negative = inhibition” value is 3.05%.

Consider `CCc1cc2c(NCc3ccco3)ncnc2s1`, for which the “activity, negative = inhibition” value was -4.96%.

As to `CC1(C)C(=O)OC(/C=C/c2cccc([N+](=O)[O-])c2)C(C)(C)C1=O` (stereo unspecified), the “activity, negative = inhibition” value is 1.52%.

With `Cc1noc(C)c1-c1ccc2ncnc(NCC3CCCCN3C)c2c1` (stereo unspecified), the “activity, negative = inhibition” value was 8.17%.

As to `COc1ccccc1C(=O)COC(=O)c1cccs1`, the Potency is 2.69 µM (active).

`c1ccc(-c2cnc(-c3ccccc3)nn2)cc1`: the Potency was 0.301 µM (active).

In the case of `CC(OC(=O)/C=C/c1ccc2ccccc2n1)C(=O)Nc1ccc(S(N)(=O)=O)cc1` (stereo unspecified), the “activity, negative = inhibition” value is -27.1%.

`COC(=O)c1ccccc1NC(=O)c1cccs1`: the “activity, negative = inhibition” value was -1.86%.

Regarding `COc1ccc(Cl)cc1NC(=O)CSc1c2c(nc3ccccc13)CCC2`, the “activity, negative = inhibition” value is 1.24%.

For `O=C(CC(=O)c1ccccn1)c1ccccc1`, the Potency is 5.36 µM (active).

As for `COc1nc(-c2ccccc2)cc(-c2ccccc2)n1`, the “activity, negative = inhibition” value is -16.4%.

Take `Cc1sc2ncnc(SCc3ccco3)c2c1C`: the “activity, negative = inhibition” value was -5.64%.

On to `Oc1ccccc1C=NN=Cc1c(O)ccc2ccccc12`, for which the Potency is 3.01 µM (active).

For the molecule `CCC/C(=N\NC(=O)c1ccco1)c1ccc(Cl)s1`, the “activity, negative = inhibition” value was -0.842%.

As to `O=C(N/N=C/c1ccco1)Nc1ccccc1`, the Potency is 10.7 µM (active).

As for `Cc1cc(C(=O)Nc2cc(Br)ccc2O)on1`, the “activity, negative = inhibition” value was -27.5%.

Consider `COC(=O)c1sccc1NC(=O)c1ccc(OC)c(OC)c1`, for which the “activity, negative = inhibition” value is 1.53%.

For `CSc1nsc(SC)c1NC(=O)Nc1ccccn1`, the “activity, negative = inhibition” value was -27.9%.

For `COc1cc(OC)c(NC(=O)c2ccco2)cc1Cl`, the “activity, negative = inhibition” value is -28.1%.

Regarding `O=C(N=Nc1c(O)[nH]c2ccc(Br)cc12)c1ccco1`, the Potency was 10.7 µM (active).

Regarding `Cc1ccc(S(=O)(=O)CCSC(=N)N)cc1`, the “activity, negative = inhibition” value was 4.13%.

With `Brc1cc(Br)c2nc(-c3cccs3)ccc2c1`, the Potency was 3.01 µM (active).

As for `COC(=O)c1cc(S(=O)(=O)C(C)C)c(S(C)=O)s1` (stereo unspecified), the “activity, negative = inhibition” value is 1.94%.

For the origin of these results see PubChem BioAssay AID651597 (National Center for Advancing Translational Sciences (NCATS), 2012).
